Only some compounds are listed: those with a hit (about 2.4% of all), similar ones and a draw of the others.
Pol eta inh-1 – blocks human DNA polymerase eta activity; AID 588591; Potency, µM (doses to about 114 µM), inactives show at the highest dose activity change, negative = inhibition, hits mostly inhibitors; Q9Y253; 390,000 tested, 1.2% active; recombinant Pol eta, fluorescent DNA replication assay; further: on the % scale 0 is the no-effect control and ±100 the full control effect
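Pol eta (10 nM) was preincubated with compounds for 15 min at room temperature, after which fluorescent replication substrate (50 nM final) was added to start the reaction. Fluorescence was read kinetically at 0 and 10 min.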
FEN1 inh – blocks human flap endonuclease 1; 390,000 tested, 0.35% active; Recombinant FEN1 flap cleavage, fluorescence, 15 min; P39748; Potency, µM (doses to about 114 µM), for the others: at the top dose activity change, negative = inhibition, hits mostly inhibitors; AID 588795; further: on the % scale 0 is the no-effect control and ±100 the full control effect; nearly all actives have a fitted effect of over 65% in size
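Read-out was taken twice, immediately and after 15 min, following addition of 50 nM substrate to 10 nM FEN1 that had sat with test compound for 15 min at room temperature. Curves came from a four-parameter Hill model.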
POLB inh – inhibitors of human DNA polymerase beta | P06746 | Pol beta primer extension/strand displacement, fluorescence kinetic | Potency, µM (titrated, usually from 114 µM), inactives show at the top dose activity change, negative = inhibition, hits mostly inhibitors | 340,000 tested, 1.3% active; further: on the % scale 0 is the no-effect control and ±100 the full control effect
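Enzyme-only controls used 10 nM Pol beta; buffer lacking enzyme served as negative control. Compound preincubated 15 min, then 50 nM substrate added; 0 and 10 min reads at room temperature.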
Pol kappa inh-1 – DNA polymerase kappa (human) inhibition | Potency, µM (doses to about 107 µM), inactives show top-dose activity, negative = inhibition, usual class: inhibitors | Q9UBT6 | 400,000 tested, 0.53% active | purified Pol kappa, fluorescent DNA synthesis assay, 10 min; further: on the % scale 0 is the no-effect control and ±100 the full control effect
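Kinetic fluorescence screen: compound preincubated 15 min RT with 10 nM enzyme; 50 nM substrate (final) initiates; reads at 0/10 min.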
POLI inh – DNA polymerase iota (human) inhibition; Pol iota fluorescent replication assay, 10 min; Potency, µM (titrated, usually from 115 µM), without a hit: at the top dose activity, negative = inhibition, actives largely listed as inhibitors; Q9UNA4; 390,000 tested, 1% active; AID 588590
Target sequence (Q9UNA4 whole entry, looked up): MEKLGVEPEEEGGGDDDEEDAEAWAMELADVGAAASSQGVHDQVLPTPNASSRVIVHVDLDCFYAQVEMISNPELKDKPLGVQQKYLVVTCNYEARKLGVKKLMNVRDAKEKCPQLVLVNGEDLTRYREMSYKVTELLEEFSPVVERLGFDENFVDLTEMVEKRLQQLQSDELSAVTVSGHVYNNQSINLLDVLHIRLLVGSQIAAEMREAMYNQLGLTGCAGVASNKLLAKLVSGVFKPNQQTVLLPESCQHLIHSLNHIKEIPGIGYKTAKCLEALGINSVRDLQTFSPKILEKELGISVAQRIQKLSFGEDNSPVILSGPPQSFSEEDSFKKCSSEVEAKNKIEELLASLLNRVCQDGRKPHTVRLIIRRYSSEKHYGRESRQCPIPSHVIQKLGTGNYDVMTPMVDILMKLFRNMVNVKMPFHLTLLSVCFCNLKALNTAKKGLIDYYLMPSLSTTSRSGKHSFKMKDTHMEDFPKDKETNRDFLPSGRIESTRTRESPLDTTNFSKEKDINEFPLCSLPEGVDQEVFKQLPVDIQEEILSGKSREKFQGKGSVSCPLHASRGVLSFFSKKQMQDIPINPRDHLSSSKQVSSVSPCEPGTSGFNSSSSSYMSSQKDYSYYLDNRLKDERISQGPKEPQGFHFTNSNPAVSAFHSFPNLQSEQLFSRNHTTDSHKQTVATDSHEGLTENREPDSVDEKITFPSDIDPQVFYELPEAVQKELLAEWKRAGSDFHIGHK
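Pol iota at 10 nM preincubated 15 min with compounds at room temperature; reaction started with fluorescent substrate, 50 nM final. Fluorescence read kinetically at 0 and 10 min; buffer-only wells as negative control.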
WRN inhibitor – WRN helicase (human) inhibition; Q14191; WRN helicase unwinding, fluorescent forked duplex, kinetic; Potency, µM (doses to about 114 µM), for inactives: at the top dose activity change, negative = inhibition, hits mostly inhibitors; 360,000 tested, 0.46% active; AID 651768; further: on the % scale 0 is the no-effect control and ±100 the full control effect; nearly all actives have a fitted effect of over 55% in size
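Fluorescence dequenching readout, ex 525 nm/em 598 nm, kinetic mode: forked duplex DNA (100 nM final) with adjacent fluorophore and quencher unwound by WRN (20 nM final) with 2 mM ATP. Compound preincubation 15 min, room temperature.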
Pol kappa inh-2 – Pol kappa (human) inhibition, cherry-pick confirmation | Potency, µM, actives largely listed as inhibitors | 920 tested, 76% active | purified Pol-kappa, fluorescent strand-displacement substrate | AID 720501 | shares compounds with Pol eta inh-1
Pol eta inh-2 – Pol eta (human) inhibition, cherry-pick confirmation; shares compounds with Pol eta inh-1; Pol eta primer extension, TAMRA/BHQ fluorescence, 10 min; Potency, µM, most hits filed as inhibitors; 2,600 tested, 64% active
Numbers without * were called inactive; ? = inconclusive; / = no result given; [ ] = remark or other dose. The call rests on the fitted dose curve; in most records, active means well fitted curve in the direction sought with a large enough effect; inconclusive means small, poorly fitted or top-dose-only effect, or another doubt; inactive means no such curve, though single readings can be large; an effect the other way counts as inactive or inconclusive. Potency means the concentration at half of the fitted maximal effect.

SMILES	Pol eta inh-1	FEN1 inh	POLB inh	Pol kappa inh-1	POLI inh	WRN inhibitor	Pol eta inh-2	others
CCCCN(Cc1ccccc1)S(=O)(=O)c1ccc2c(c1)CC(C)N2C(=O)CC (centres undefined)	-27.5%	-3.1%	-18.8%	-19.2%	-0.1%	/	/
O=C(O)c1ccc(COc2c(F)c(F)c(F)c(F)c2F)o1	22.4µM*	-4.4%	39.8µM*	?	22.4µM*	-24.2%[57.1 µM]	75.7*
Cc1cc(NC2=CC(=O)C(=O)c3ccccc32)no1	22.4µM*	-16.5%	/	-12.4%	?	0.8%[11.6 µM]	?
Cc1cccc(NC(=O)CSc2ncc3c(n2)-c2ccccc2N(Cc2ccc(F)cc2)S3(=O)=O)c1C	-4.6%	3.9%	3.4%	-14.0%	10.7%	/	/
Cc1cccc(Oc2ccccc2NS(=O)(=O)c2ccc(CCC(=O)O)cc2)c1	20µM*	-1.8%	/	-44.4%	?	-3.3%[11.6 µM]	84.9*	Pol kappa inh-2=18.9*
COc1cc(OC)c(OC)cc1CN1CCc2nc(N3CCN(c4ccccc4F)CC3)ncc2C1	-4.6%	-13.5%	-9.0%	-6.9%[60.1 µM]	13.5%	/	/
COc1ccc(C2c3cc(OC)c(OC)cc3CC(=O)N2c2ccc(C)cc2)cc1 (centres undefined)	-4.4%	3.4%	35.4%	16.7%	5.4%	/	/
COc1ccc(NC(=O)c2ccco2)cc1NC(=O)c1cc(Cl)ccc1OC	89.1µM*	-21.5%	?	-1.0%	-17.2%	/	/	Pol kappa inh-2=42.3*
CCOC(=O)c1sc(N=NC2=C(O)CCCC2=O)c(C(=O)OCC)c1C	79.4µM*	?	8.91µM*	?	?	?	67.5*
O=C(O)c1ccc(S(=O)(=O)N[C@H](Cc2ccc(O)cc2)C(=O)O)cc1	/	/	/	/	/	/	33.8*
O=C(CCc1nc2ccccc2[nH]1)N1CCN(C(=O)c2ccco2)CC1	-15.3%	-0.1%	-0.5%	12.9%	0.7%	1.0%	/
O=C(Cc1ccc(OCc2ccccc2)cc1)NO	/	-4.4%	/	-7.8%	72.2%	/	/
Cc1ccc(NC(=O)Cc2ccc(Cl)cc2)cc1S(=O)(=O)N1CCCCCC1	?	-12.9%	/	-4.2%	14.2%	-12.4%	/
N#CC(c1ccc(Cl)cc1)c1c(Cl)cc(-n2ncc(=O)[nH]c2=O)cc1Cl (centres undefined)	/	/	/	-0.2%[19.4 µM]	/	/	/
COc1ccccc1N1CCN(CCn2c(=O)c3c(c4ccccc4n3C)n(C)c2=O)CC1	/	/	/	5.9%[19.4 µM]	/	/	/
COc1ccccc1OCCn1c(SCC(=O)O)nc2ccccc21	22.4µM*	-0.5%	28.2µM*	79.4µM*	?	-4.6%[11.6 µM]	?	Pol kappa inh-2=33.6*
COC(=O)/C=C\c1cc(O)ccc1O	/	/	/	-11.1%[19.4 µM]	/	/	/
COc1ccc2nc(N(Cc3cccnc3)C(=O)c3ccc(Cl)cc3)sc2c1	-20.1%	-0.9%	-4.7%	-8.6%[60.1 µM]	14.0%	/	/
CCC(=O)Nc1ccc(S(=O)(=O)Nc2ncccn2)cc1	8.4%	1.6%	6.7%	2.5%	6.3%	4.3%	/
Cc1cc2c(C)nc(N/N=C/c3ccc(F)cc3)nc2o1	-19.0%	5.7%	?	-7.3%	-18.3%	-6.6%	/
Cc1ccc(S(=O)(=O)N2[C@@H](c3ccc(Br)cc3)C(C(=O)O)=CC[C@H]2c2ccc(Cl)c(Cl)c2)cc1	89.1µM*	?	/	-17.7%	-25.1%	-19.6%	/	Pol kappa inh-2=?
Cc1cc(N2CCOCC2)ccc1/C=C1\NC(=O)N(CC(=O)Nc2ccc(F)cc2)C1=O	6.5%	-18.3%	32.0%	-8.5%[60.1 µM]	?	-1.5%	/
Cc1ccc(C)c(/C=C(\C(=O)O)c2ccc(S(=O)(=O)N3CCCCC3)s2)c1	50.1µM*	11.5%	22.4µM*	?	?	-11.7%[11.6 µM]	?
Cc1cc(N/N=C/c2ccc(N(C)C)cc2)c2ccccc2n1	?	-1.0%	-1.7%	-7.6%	3.0%	-1.9%	/
CCCCCCC(=O)N(O)C1CC(=O)N(c2ccc(Br)cc2)C1=O (centres undefined)	-8.7%	-5.7%	0.1%	-1.8%	0.8%	0.2%	/
SMILES	Pol eta inh-1	FEN1 inh	POLB inh	Pol kappa inh-1	POLI inh	WRN inhibitor	Pol eta inh-2	others
COc1ccc(Cl)cc1NC(=O)c1c(NCc2ccc(C)o2)sc2c1CCCC2	50.1µM*	-4.4%	1.8%	-9.1%[60.1 µM]	?	/	?
CCCN(CC(=O)Nc1ccccc1C)C(=O)CCl	18.8%	-0.4%	-14.2%	-0.4%	85.0%	-9.2%	/
COc1ccc(C2C(=O)N(C3CCCCCC3)CC(=O)N2CCC2=CCCCC2)cc1 (centres undefined)	-9.9%	-7.1%	-1.4%	1.0%[60.1 µM]	2.4%	/	/
Cc1ccc(NC(=O)CN(C)C(=O)Cc2ccc(Cl)c(Cl)c2)cc1	-14.5%	-2.3%	-2.3%	-4.3%	11.9%	-6.7%	/
COc1ccc2oc(C(=O)Nc3ccc(N4CCOCC4)cc3)c(C)c2c1	12.6µM*	-4.5%	/	?	?	?	37.9*
O=C(O)CCc1ccc(S(=O)(=O)Nc2ccc(OCc3ccccc3)cc2)cc1	22.4µM*	1.5%	?	?	?	-12.4%	67.5*
O=C(O)/C=C/c1ccc(S(=O)(=O)Nc2ccc(C(=O)NCC(=O)O)cc2)cc1	17.8µM*	5.7%	-15.8%	?	?	-1.8%[11.6 µM]	?
Cc1ccccc1NC(=O)CN1C(=O)CCn2nc(-c3cccn3C)cc21	-16.9%	-6.4%	0.9%	-0.8%[60.1 µM]	24.1%	/	/
CN(C)c1ccc(/C=C/c2ccc3cc(N)ccc3n2)cc1	/	-1.4%	/	-15.4%	?	/	/
CS(=O)(=O)C1=NSC2=NC(=O)/C(=C\c3cccn3-c3ccc(Cl)cc3)C(=N)N21	22.4µM*	-18.3%	22.4µM*	-40.4%	?	-27.3%[57.1 µM]	?
Cc1nnc(SCC(=O)NN2C(=O)NC3(CCCCC3)C2=O)s1	-13.4%	-3.4%	3.6%[57.1 µM]	-19.0%	36.3%	9.3%	/
O=C(CN1C(=O)/C(=C/c2ccco2)SC1=S)NC1CCS(=O)(=O)C1 (centres undefined)	12.6µM*	?	?	?	?	-6.8%[11.6 µM]	60.1*
CC(=O)NCCNc1nc(-c2ccccc2C)nc2ccccc12	/	/	/	1.3%[60.1 µM]	/	/	/
CCCc1cc(=O)[nH]c(SCC(=O)Nc2sccc2C#N)n1	?	?	/	?	17.8µM*	?	?
Cc1ccc(/C=N/NS(=O)(=O)c2ccc([N+](=O)[O-])cc2)o1	-7.7%	2.9%	-13.2%	-11.6%	1.5%	-22.8%	/
COC1(NC(=O)c2ccccc2)C(C)=CC(=O)C=C1C	-20.1%	-0.4%	28.9%	-0.6%	67.0%	0.0%	/
Cc1c(Cl)cnc(NC(=O)COC(=O)[C@H](C)NC(=O)c2ccccc2)c1Cl	50.1µM*	6.6%	/	-26.6%	?	-12.0%[11.6 µM]	?	Pol kappa inh-2=?

Screening results (PubChem)
